Experiment [1] has as its system PRMT1 (protein arginine N-methyltransferase 1). As to the kind of experiment: small molecules binding arginine methyltransferase PRMT1 – biochemical, small-molecule microarray, 635 nm fluorescence, primary screen (AID 1088).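 Further: binding of Prmt1 protein to compounds spotted on small-molecule microarray slides.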 Particulars: higher = more signal.
Experiment [2] can be described thus: growth effects on S. cerevisiae YJM789 – YJM789 clinical isolate, OD600, 24 h, basal, primary screen (AID 1089).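 Further: growth of clinical yeast isolate S. cerevisiae YJM 789 seeded 1000 cells per well; test concentration not given here.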 Particulars: higher = more signal, called active from +8 up or from −8 down.
Experiment [3] can be described thus: S. pombe growth modifiers, basal conditions – strain 972, OD600, 24 h, no modulator, primary screen (AID 1090).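 Further: basal condition with compound alone and no growth modifier present; test concentration not given here.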 Particulars: S. pombe 972 growth, higher = more signal, called active from +8 up or from −8 down.
The nature of experiment [4]: budding yeast growth modifiers under rapamycin – strain BY4716, OD600, 96 h, primary screen (AID 1091). Further: test concentration not given here. Particulars: S. cerevisiae BY4716 + rapamycin, higher = more signal, called active from +8 up or from −8 down.
Experiment [5] has as its target Torsin-1A-interacting protein 2 (Homo sapiens) (UniProt Q8NFQ8). As to the kind of experiment: small molecules binding lysate-expressed LULL1 – cell lysate, human LULL1 lysate, 635/667 nm fluorescence, primary screen (AID 1092).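 Further: probe is lysate of COS7 cells overexpressing human LULL1; score merges per-feature 667 nm fluorescence with signal-to-noise.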 To be noted: small-molecule microarray, hLULL1 lysate binding, 635 nm fluorescence; higher = more signal.
The nature of experiment [6]: optical density change of DRC41 E. coli – strain DRC41, OD650, 24 h, E. coli filamentation project, primary screen (AID 1093).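 Further: MC1000 strain lacking acrAB efflux and sulA so SOS filamentation is blocked; test concentration not given here.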 Particulars: E. coli DRC41 growth, higher = more signal, called active from +8 up or from −8 down.
Experiment [7] is described as follows: probe aLefty2 binding to arrayed compounds – biochemical, biotinylated probe, 635/667 nm fluorescence, primary screen (AID 1094).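 Further: score merges spot fluorescence near 667 nm with spot signal-to-noise ratio.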 Particulars: small-molecule microarray, higher = more signal.
Experiment [8] deals with Noggin (protein binding on small-molecule microarray). As to the kind of experiment: small molecules binding Noggin protein – biochemical, 635/667 nm fluorescence, primary screen (AID 1095).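 Further: score merges 667 nm feature fluorescence with signal to noise over triplicate slides.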 Particulars: 635 nm fluorescence, higher = more signal.
In experiment [9] the target is Neurogenic locus notch homolog protein 3 (Homo sapiens) (UniProt Q9UM47). As to the kind of experiment: small molecules binding NOTCH3 protein – biochemical, 635/667 nm fluorescence, primary screen (AID 1096). Particulars: small-molecule microarray, 635 nm fluorescence, higher = more signal.
Experiment [10] is described as follows: probe aEGFR binding to arrayed compounds – biochemical, biotinylated probe, 635/667 nm fluorescence, primary screen (AID 1097).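 Further: probe is a biotinylated anti-EGFR antibody binding compounds printed on slides; score combines fluorescence near 667 nm and signal to noise of each spot.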 Particulars: small-molecule microarray, higher = more signal.

Active and inactive are the calls of the source.

Neurogenic locus notch homolog protein 3 (Homo sapiens), sequence (Q9UM47 whole entry, looked up): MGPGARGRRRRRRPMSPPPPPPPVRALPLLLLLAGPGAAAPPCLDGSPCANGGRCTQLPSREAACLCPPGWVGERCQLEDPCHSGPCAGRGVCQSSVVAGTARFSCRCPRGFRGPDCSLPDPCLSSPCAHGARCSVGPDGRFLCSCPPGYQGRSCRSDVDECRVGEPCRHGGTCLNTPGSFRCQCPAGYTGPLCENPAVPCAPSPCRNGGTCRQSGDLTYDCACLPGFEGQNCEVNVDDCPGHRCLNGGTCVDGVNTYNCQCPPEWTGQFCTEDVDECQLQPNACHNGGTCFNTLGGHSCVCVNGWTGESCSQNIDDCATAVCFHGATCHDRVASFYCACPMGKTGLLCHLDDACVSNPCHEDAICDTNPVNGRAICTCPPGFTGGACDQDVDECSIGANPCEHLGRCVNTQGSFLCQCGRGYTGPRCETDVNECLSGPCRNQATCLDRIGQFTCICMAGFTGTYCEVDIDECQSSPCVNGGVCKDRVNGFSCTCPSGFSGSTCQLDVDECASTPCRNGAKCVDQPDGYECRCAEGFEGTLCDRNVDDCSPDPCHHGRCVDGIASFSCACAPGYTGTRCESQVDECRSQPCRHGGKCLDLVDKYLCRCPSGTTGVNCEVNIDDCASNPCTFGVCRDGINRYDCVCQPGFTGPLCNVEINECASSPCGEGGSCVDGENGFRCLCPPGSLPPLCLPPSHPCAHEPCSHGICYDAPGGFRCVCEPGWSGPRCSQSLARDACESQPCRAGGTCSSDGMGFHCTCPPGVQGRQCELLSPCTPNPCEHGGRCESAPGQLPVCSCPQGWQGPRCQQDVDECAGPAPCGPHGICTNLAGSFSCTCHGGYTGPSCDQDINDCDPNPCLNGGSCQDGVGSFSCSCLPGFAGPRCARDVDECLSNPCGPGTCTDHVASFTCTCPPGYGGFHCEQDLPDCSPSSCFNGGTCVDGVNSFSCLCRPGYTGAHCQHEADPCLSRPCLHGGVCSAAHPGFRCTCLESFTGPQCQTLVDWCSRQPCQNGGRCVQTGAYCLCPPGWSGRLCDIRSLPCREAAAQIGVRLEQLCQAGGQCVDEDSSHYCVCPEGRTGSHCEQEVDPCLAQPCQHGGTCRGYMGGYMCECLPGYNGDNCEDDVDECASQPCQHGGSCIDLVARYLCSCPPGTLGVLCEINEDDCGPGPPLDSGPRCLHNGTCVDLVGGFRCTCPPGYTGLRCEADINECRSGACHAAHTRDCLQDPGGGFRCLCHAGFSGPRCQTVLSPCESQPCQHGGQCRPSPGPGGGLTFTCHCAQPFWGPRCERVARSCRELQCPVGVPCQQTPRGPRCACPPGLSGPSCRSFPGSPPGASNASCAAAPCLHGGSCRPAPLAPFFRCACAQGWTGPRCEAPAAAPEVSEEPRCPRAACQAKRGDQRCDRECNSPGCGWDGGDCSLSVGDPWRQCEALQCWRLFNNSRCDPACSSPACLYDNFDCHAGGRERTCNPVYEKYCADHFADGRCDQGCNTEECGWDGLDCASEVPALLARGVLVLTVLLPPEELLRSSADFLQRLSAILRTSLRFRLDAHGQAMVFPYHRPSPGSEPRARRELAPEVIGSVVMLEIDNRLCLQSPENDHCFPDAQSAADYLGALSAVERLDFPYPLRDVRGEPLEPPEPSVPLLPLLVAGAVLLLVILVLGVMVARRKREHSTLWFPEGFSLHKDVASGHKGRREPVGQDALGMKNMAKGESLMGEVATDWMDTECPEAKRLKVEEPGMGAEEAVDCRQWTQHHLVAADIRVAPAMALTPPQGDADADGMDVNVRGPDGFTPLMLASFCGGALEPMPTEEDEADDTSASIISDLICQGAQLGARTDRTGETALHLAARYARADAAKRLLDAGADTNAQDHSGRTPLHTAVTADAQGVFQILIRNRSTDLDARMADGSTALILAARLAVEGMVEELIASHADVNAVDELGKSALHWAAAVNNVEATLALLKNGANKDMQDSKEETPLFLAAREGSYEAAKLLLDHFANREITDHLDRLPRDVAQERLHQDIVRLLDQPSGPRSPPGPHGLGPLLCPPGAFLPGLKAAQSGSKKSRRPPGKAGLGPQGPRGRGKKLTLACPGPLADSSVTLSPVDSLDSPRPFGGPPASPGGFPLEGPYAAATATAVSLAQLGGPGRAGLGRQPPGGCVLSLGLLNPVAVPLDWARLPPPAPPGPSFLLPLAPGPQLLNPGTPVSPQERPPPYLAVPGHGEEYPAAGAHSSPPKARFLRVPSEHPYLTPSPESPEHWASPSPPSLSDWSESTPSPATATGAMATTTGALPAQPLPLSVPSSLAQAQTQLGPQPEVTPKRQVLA
Torsin-1A-interacting protein 2 (Homo sapiens), sequence (Q8NFQ8 whole entry, looked up): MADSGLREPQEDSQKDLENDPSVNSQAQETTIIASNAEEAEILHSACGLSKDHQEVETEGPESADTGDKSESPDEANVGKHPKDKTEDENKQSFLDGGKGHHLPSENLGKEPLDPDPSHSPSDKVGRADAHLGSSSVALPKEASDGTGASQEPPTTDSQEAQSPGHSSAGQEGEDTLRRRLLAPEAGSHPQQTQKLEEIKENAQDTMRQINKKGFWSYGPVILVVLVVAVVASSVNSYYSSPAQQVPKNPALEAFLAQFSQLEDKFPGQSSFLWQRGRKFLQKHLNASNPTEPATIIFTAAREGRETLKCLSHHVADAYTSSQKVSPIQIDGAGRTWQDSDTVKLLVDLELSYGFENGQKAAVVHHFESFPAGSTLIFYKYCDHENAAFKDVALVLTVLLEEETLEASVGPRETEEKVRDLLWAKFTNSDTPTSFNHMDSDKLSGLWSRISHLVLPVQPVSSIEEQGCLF

For `C[C@]1(C(=O)NC2CC2)c2ccccc2C(=O)N(Cc2ccc(OC(F)(F)F)cc2)[C@H]1c1ccc(CO)cc1`, the composite z-score in experiment [1] was -0.613; in experiment [5] it was 1.77; in [7], -0.128; in experiment [8], -0.221; in [9], -0.943; in experiment [10], -0.169. The z-score was -0.352 (inactive) in experiment [2], -0.0814 (inactive) in [3], -0.439 (inactive) in [4] and 0.735 (inactive) in experiment [6].
For the compound `COCCCNC(=O)[C@@H]1c2ccccc2C(=O)N(Cc2ccccc2C(F)(F)F)[C@H]1c1ccc(CO)cc1`, the composite z-score is 0.12 in experiment [1]; 0.73 in experiment [5]; -0.0855 in experiment [7]; -0.789 in experiment [8]; -0.941 in experiment [9]; -0.0146 in [10]. Moreover, the z-score in [2] is -0.409 (inactive); in [3] it was -0.514 (inactive); in experiment [4] it was -0.368 (inactive); in experiment [6] it was 0.598 (inactive).
For the compound `CCOc1cc(C(O)C2C=CC3C(=O)N(C4CCCCC4)C(=O)C3N2Nc2ccc(OC)cc2)ccc1O` (stereo not given), the composite z-score is 1.17 in experiment [1]; 3.21 in [5]; 0.0252 in experiment [7]; 0.163 in [8]; 1.05 in experiment [9]; 0.0295 in experiment [10]. The z-score in experiment [2] was -0.344 (inactive); in [3], -0.118 (inactive); in experiment [4], -0.129 (inactive); in experiment [6] it was -0.0874 (inactive).
For the compound `O=C(CS)NCCCCCCNC(=O)[C@H]1C[C@H]2C(=O)N[C@@H](Cc3ccccc3)C(=O)N2[C@H]1c1cccc(OCCO)c1`, the composite z-score in experiment [1] came to 1.54; in [5], 2.81; in experiment [7], 0.118; in [8] it was 1.6; in [9] it was 1.02; in experiment [10], 0.14. Moreover, the z-score is 0.646 (inactive) in experiment [2], 0.311 (inactive) in [3], 1.15 (inactive) in experiment [4] and -0.23 (inactive) in experiment [6].
Regarding `O=C(CS)NCCCCCCNC(=O)[C@@H]1C[C@@H]2C(=O)N3CCC[C@H]3C(=O)N2[C@@H]1c1cccc(OCCO)c1`, the composite z-score in experiment [1] is 1.35; in experiment [5], 2.35; in [7], 0.177; in [8], 0.488; in [9], 1; in experiment [10], 0.0195. Also, the z-score is -1.69 (inactive) in experiment [2], 0.335 (inactive) in [3], -0.365 (inactive) in experiment [4] and 1.2 (inactive) in experiment [6].
In the case of `COc1cc2c(cc1OC)CN(C(=O)[C@H]1[C@@H]3C(=O)O[C@@H](c4ccccc4)[C@@H](c4ccccc4)N3[C@@H](c3ccc(OCCO)cc3)[C@]13C(=O)Nc1ccc(C#CC4(O)CCCCCC4)cc13)CC2`, the composite z-score was found to be 1.56 in [1]; 2.37 in [5]; 1.02 in [7]; 1.47 in [8]; 1.09 in [9]; 0.678 in [10]. Also, the z-score in experiment [2] was 3.2 (inactive); in experiment [3], 1.28 (inactive); in experiment [4], 4.84 (inactive); in experiment [6], 2.32 (inactive).
As for `O=C1NC(=O)C2C1C=CC(C(O)c1ccc(Br)cc1)N2Nc1ccccn1` (stereo not given), the composite z-score in experiment [1] came out at 0.215; in experiment [5], 1.18; in [7] it was 0.119; in experiment [8], 0.248; in experiment [9] it was 0.63; in experiment [10], 0.315. The z-score is -1.26 (inactive) in experiment [2], 0.61 (inactive) in experiment [3], -0.683 (inactive) in [4] and -0.931 (inactive) in experiment [6].
Turning to `COCCOC(=O)N1C(=O)[C@@]2(c3cc(C#CC4(O)CCCCCC4)ccc31)[C@H](C(N)=O)[C@H]1C(=O)O[C@H](c3ccccc3)[C@H](c3ccccc3)N1[C@@H]2c1ccccc1OCCO`, the composite z-score in experiment [1] is 1.54; in experiment [5], 2.49; in experiment [7] it was -0.484; in experiment [8], 1.09; in [9] it was 1.08; in [10], 0.445. In addition, the z-score in [2] was 1.53 (inactive); in experiment [3] it was -0.0153 (inactive); in experiment [4], 4.1 (inactive); in experiment [6], 0.58 (inactive).
Regarding `O=C1O[C@@H](c2ccccc2)[C@@H](c2ccccc2)N2[C@@H](c3ccccc3OCCO)[C@]3(C(=O)Nc4ccc(C#CC5=CCCCC5)cc43)[C@@H](C(=O)NC[C@H](O)c3ccccc3)[C@H]12`, the composite z-score is 1.55 in experiment [1]; 2.38 in experiment [5]; -0.273 in experiment [7]; 0.988 in [8]; 1.11 in [9]; -0.0371 in experiment [10]. The z-score is 1.03 (inactive) in experiment [2], 0.112 (inactive) in [3], 3.61 (inactive) in experiment [4] and 1.38 (inactive) in [6].
Turning to `C=C1C2CC3C(=C4C(CO[C@@H]4[C@H]4CCCN4S(=O)(=O)c4ccccc4[N+](=O)[O-])C4C(=O)N(C)C(=O)C34)CC2C(=O)N1C` (stereo not given in full), the composite z-score in experiment [1] was 0.627; in experiment [5], 0.303; in experiment [7] it was -0.139; in experiment [8] it was 0.082; in experiment [9], 0.22; in [10], 0.106. The z-score in [2] was -0.0815 (inactive); in [3] it was -4.92 (inactive); in experiment [4], -0.824 (inactive); in [6], -0.509 (inactive).
As to `O=C1O[C@@H](c2ccccc2)[C@@H](c2ccccc2)N2[C@@H](c3ccc(O)cc3)[C@]3(C(=O)Nc4ccc(C#CCCO)cc43)[C@@H](C(=O)NC[C@H](O)c3ccccc3)[C@H]12`, the composite z-score was 0.581 in experiment [1]; 2.9 in experiment [5]; -0.112 in experiment [7]; 1.11 in [8]; -0.494 in experiment [9]; -0.202 in experiment [10]. Besides, the z-score in experiment [2] was 0.235 (inactive); in experiment [3] it was -0.137 (inactive); in experiment [4], 0.914 (inactive); in experiment [6] it was 0.231 (inactive).
With `CCCC=C(CCC)[C@@H](NP(=O)(c1ccccc1)c1ccccc1)c1ccc(C(F)(F)F)cc1`, the composite z-score in [1] is 0.804; in experiment [5], 1.01; in experiment [7], 0.0593; in [8], -0.13; in [9], 0.11; in experiment [10], 0.58. The z-score in experiment [2] was -0.276 (inactive); in experiment [3], 0.423 (inactive); in experiment [4] it was 0.0291 (inactive); in [6], -0.159 (inactive).
Regarding `CC(CO)N1C(=O)[C@@H]2C3C(=O)OCCC/C=C\[C@H]3OC23C=CCN(Cn2nnc4ccccc42)C(=O)[C@@H]13` (stereo not given in full), the composite z-score in [1] is -1.18; in [5], -1.1; in experiment [7] it was -0.198; in experiment [8], -0.254; in experiment [9] it was 0.219; in [10] it was -0.152. In addition, the z-score in experiment [2] was 0.216 (inactive); in experiment [3] it was -0.152 (inactive); in experiment [4], -0.637 (inactive); in experiment [6], 0.333 (inactive).
For the compound `C=CCNC(=O)[C@@H]1[C@H]2C(=O)O[C@H](c3ccccc3)[C@H](c3ccccc3)N2[C@H](c2ccccc2OCCO)[C@@]12C(=O)N(C(=O)OCCOC)c1ccc(C#CC3=CCCCC3)cc12`, the composite z-score in experiment [1] is 1.54; in [5], 2.31; in [7] it was -0.205; in experiment [8], 1.34; in experiment [9] it was 1.15; in [10] it was -0.0435. The z-score was 0.363 (inactive) in experiment [2], -0.0834 (inactive) in [3], 3.14 (inactive) in experiment [4] and 0.906 (inactive) in experiment [6].
